Results reported in PubChem BioAssay AID1159580 (chemical genetic matrix, 2015).
About 2,000 (36%) of roughly 5,500 compounds were called active. Roughly 18% stayed inconclusive and do not appear here. No stated cut-off is given here; in the data, active means normalized growth mostly below about 0.91 (no sharp cut-off); inconclusive means no clear call, values can overlap the other calls; inactive means mostly above about 0.92. The list shows a part of the results.

Experiment: chemical genetic growth profiling, strain panel (AID 1159580);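 further: tested at 20 µM; growth read once vehicle control cultures reached saturation at 30 °C; 1 = growth at the plate median or of vehicle wells; lower values mean less growth of the strain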
Details: growth OD

Measured: normalized growth

Cc1ccnc(NS(=O)(=O)c2ccc(N)cc2)n1
inactive: S. cerevisiae deletion strains, locus YJR075W, strain HOC1, hits give low values 1.02 | S. cerevisiae deletion strains, locus YKL009W, strain mrt4, hits give low values 1.01 | S. cerevisiae deletion strains, locus YKL068W, hits give low values 1 | S. cerevisiae deletion strains, locus YKL085W, strain MDH1 (second series), hits give low values 1.01 | S. cerevisiae deletion strains, locus YKL085W, strain MDH1, hits give low values 1.01 | S. cerevisiae deletion strains, locus YKL160W, strain elf1, hits give low values 1.01 | S. cerevisiae deletion strains, locus YKL190W, strain CNB1, hits give low values 0.985 | S. cerevisiae deletion strains, locus YKR001C, strain vps1, hits give low values 1.02 | S. cerevisiae deletion strains, locus YKR026C, strain gcn3, hits give low values 1.01 | S. cerevisiae deletion strains, locus YKR091W, strain srl3, hits give low values 0.998 | S. cerevisiae deletion strains, locus YLL001W, strain dnm1, hits give low values 1.01 | S. cerevisiae deletion strains, locus YLL026W, hits give low values 1 | S. cerevisiae deletion strains, locus YLL041C, strain sdh2, hits give low values 1 | S. cerevisiae deletion strains, locus YLR027C, strain aat2, hits give low values 1 | S. cerevisiae deletion strains, locus YLR039C, strain RIC1, hits give low values 1.04 | S. cerevisiae deletion strains, locus YLR058C, strain SHM2, hits give low values 1.02 | S. cerevisiae deletion strains, locus YLR102C, strain apc9, hits give low values 1.01 | S. cerevisiae deletion strains, locus YLR113W, strain HOG1, hits give low values 0.984 | S. cerevisiae deletion strains, locus YLR221C, strain rsa3, hits give low values 0.98 | S. cerevisiae deletion strains, locus YLR258W, strain gsy2, hits give low values 0.975 | S. cerevisiae deletion strains, locus YLR262C, strain YPT6 (second series), hits give low values 1.04 | S. cerevisiae deletion strains, locus YLR262C, strain YPT6, hits give low values 1.05 | S. cerevisiae deletion strains, locus YLR268W, strain sec22, hits give low values 1.03 | S. cerevisiae deletion strains, locus YLR320W, strain mms22, hits give low values 0.961 | S. cerevisiae deletion strains, locus YLR330W, strain CHS5, hits give low values 1.01 | S. cerevisiae deletion strains, locus YLR342W, strain FKS1 (second series), hits give low values 1 | S. cerevisiae deletion strains, locus YLR342W, strain FKS1, hits give low values 1.01 | S. cerevisiae deletion strains, locus YLR357W, strain rsc2, hits give low values 1.04 | S. cerevisiae deletion strains, locus YLR370C, strain arc18, hits give low values 1 | S. cerevisiae deletion strains, locus YLR371W, strain rom2, hits give low values 1.01 | S. cerevisiae deletion strains, locus YLR384C, strain iki3, hits give low values 1.01 | S. cerevisiae deletion strains, locus YLR418C, strain cdc73, hits give low values 1.07 | S. cerevisiae deletion strains, locus YML016C, strain PPZ1, hits give low values 1.01 | S. cerevisiae deletion strains, locus YML032C, strain rad52, hits give low values 1.01 | S. cerevisiae deletion strains, locus YML120C, strain ndi1, hits give low values 1.02 | S. cerevisiae deletion strains, locus YML124C, strain tub3, hits give low values 1.01 | S. cerevisiae deletion strains, locus YMR058W, strain fet3, hits give low values 1 | S. cerevisiae deletion strains, locus YMR078C, strain ctf18, hits give low values 1.01 | S. cerevisiae deletion strains, locus YMR125W, strain sto1, hits give low values 0.995 | S. cerevisiae deletion strains, locus YMR129W, hits give low values 0.998 | S. cerevisiae deletion strains, locus YMR205C, strain PFK2, hits give low values 1.01 | S. cerevisiae deletion strains, locus YMR223W, strain ubp8, hits give low values 1 | S. cerevisiae deletion strains, locus YMR231W, strain pep5, hits give low values 1 | S. cerevisiae deletion strains, locus YMR263W, strain SAP30, hits give low values 0.996 | S. cerevisiae deletion strains, locus YMR307W, strain GAS1, hits give low values 1.01 | S. cerevisiae deletion strains, locus YNL067W, strain RPL9B, hits give low values 1.02 | S. cerevisiae deletion strains, locus YNL071W, strain lat1, hits give low values 0.987 | S. cerevisiae deletion strains, locus YNL128W, strain TEP1, hits give low values 1.02 | S. cerevisiae deletion strains, locus YNL153C, strain GIM3, hits give low values 1.01 | S. cerevisiae deletion strains, locus YNL183C, strain NPR1, hits give low values 0.972 | S. cerevisiae deletion strains, locus YNL209W, strain ssb2, hits give low values 0.982 | S. cerevisiae deletion strains, locus YNL233W, strain BNI4, hits give low values 1.01 | S. cerevisiae deletion strains, locus YNL248C, strain rpa49, hits give low values 1.01 | S. cerevisiae deletion strains, locus YNL250W, strain rad50, hits give low values 1.03 | S. cerevisiae deletion strains, locus YNL271C, strain bni1, hits give low values 1.02 | S. cerevisiae deletion strains, locus YNL298W, strain CLA4, hits give low values 1.02 | S. cerevisiae deletion strains, locus YNL307C, strain MCK1, hits give low values 1.02 | S. cerevisiae deletion strains, locus YNL322C, strain KRE1 (second series), hits give low values 0.998 | S. cerevisiae deletion strains, locus YNL322C, strain KRE1, hits give low values 1 | S. cerevisiae deletion strains, locus YNR049C, strain mso1, hits give low values 1.01 | S. cerevisiae deletion strains, locus YNR052C, strain pop2, hits give low values 1.03 | S. cerevisiae deletion strains, locus YOL006C, strain TOP1, hits give low values 1.03 | S. cerevisiae deletion strains, locus YOL012C, strain htz1 1.03 | S. cerevisiae deletion strains, locus YOL147C, strain pex11, hits give low values 1.02 | S. cerevisiae deletion strains, locus YOR001W, strain rrp6, hits give low values 1.01 | S. cerevisiae deletion strains, locus YOR061W, strain CKA2, hits give low values 1.01 | S. cerevisiae deletion strains, locus YOR069W, strain VPS5, hits give low values 1.01 | S. cerevisiae deletion strains, locus YOR070C, strain gyp1, hits give low values 0.989 | S. cerevisiae deletion strains, locus YOR080W, strain dia2, hits give low values 1.01 | S. cerevisiae deletion strains, locus YOR083W, strain WHI5, hits give low values 0.979 | S. cerevisiae deletion strains, locus YOR106W, strain vam3, hits give low values 0.975 | S. cerevisiae deletion strains, locus YOR136W, strain idh2, hits give low values 1.01 | S. cerevisiae deletion strains, locus YOR144C, strain elg1, hits give low values 1.02 | S. cerevisiae deletion strains, locus YOR184W, strain ser1, hits give low values 1.03 | S. cerevisiae deletion strains, locus YOR231W, strain MKK1, hits give low values 0.98 | S. cerevisiae deletion strains, locus YOR265W, strain rbl2, hits give low values 1.01 | S. cerevisiae deletion strains, locus YOR270C, strain vph1, hits give low values 1.04 | S. cerevisiae deletion strains, locus YOR290C, strain snf2, hits give low values 0.964 | S. cerevisiae deletion strains, locus YOR316C, strain cot1, hits give low values 1.01 | S. cerevisiae deletion strains, locus YPL051W, strain arl3, hits give low values 1.01 | S. cerevisiae deletion strains, locus YPL055C, strain LGE1, hits give low values 0.988 | S. cerevisiae deletion strains, locus YPL078C, strain atp4, hits give low values 1.03 | S. cerevisiae deletion strains, locus YPL106C, strain sse1, hits give low values 0.968 | S. cerevisiae deletion strains, locus YPL240C, strain hsp82, hits give low values 0.989 | S. cerevisiae deletion strains, locus YPL241C, strain CIN2, hits give low values 1.01 | S. cerevisiae deletion strains, locus YPL256C, strain CLN2, hits give low values 0.965 | S. cerevisiae deletion strains, locus YPR119W, strain clb2, hits give low values 1.01 | S. cerevisiae deletion strains, locus YPR141C, strain kar3, hits give low values 1.03 | S. cerevisiae deletion strains, locus YPR163C, strain tif3, hits give low values 1.03 | S. cerevisiae deletion strains, locus YPR167C, strain met16, hits give low values 1 | S. cerevisiae deletion strains, strain wtn01, hits give low values 1.02 | S. cerevisiae strains, strain wild type, hits give low values 0.999
